# Hits are enriched below; roughly 10% of the tested compounds scored in any of these assays.
# KB-V1 MDR tox: kills drug-selected multidrug resistant KB-V1 cells; KB-V1 MDR cells viability, CellTiter-Glo, 72 h; Potency, µM (doses to about 46.1 µM), actives largely listed as cytotoxic; 3.4% of 400,000 active; AID 1347076; also: % is scaled to controls: 0 for no effect and ±100 for the full control effect; nearly all actives have a fitted effect of over 60% in size
#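 KB-V1, DMEM (no phenol red) + 10% FBS; cpd pin-transferred, titration series; 72 h, 37 degrees C; CellTiter-Glo, luminescence. Data normalized, curve-fit.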
# RORg inh: blocks mouse ROR gamma transcriptional activity; Potency, µM (top dose mostly 53.6 µM), for the others: at the top dose activity change, negative = inhibition, most hits filed as inhibitors; 5.4% of 310,000 active; AID 2551; P51450; Drosophila S2 Gal4-RORgamma UAS-luciferase reporter, 20 h; also: % is scaled to controls: 0 for no effect and ±100 for the full control effect; nearly all actives have a fitted effect of over 60% in size
# Target sequence (P51450 whole entry, looked up, the tested form may be a part): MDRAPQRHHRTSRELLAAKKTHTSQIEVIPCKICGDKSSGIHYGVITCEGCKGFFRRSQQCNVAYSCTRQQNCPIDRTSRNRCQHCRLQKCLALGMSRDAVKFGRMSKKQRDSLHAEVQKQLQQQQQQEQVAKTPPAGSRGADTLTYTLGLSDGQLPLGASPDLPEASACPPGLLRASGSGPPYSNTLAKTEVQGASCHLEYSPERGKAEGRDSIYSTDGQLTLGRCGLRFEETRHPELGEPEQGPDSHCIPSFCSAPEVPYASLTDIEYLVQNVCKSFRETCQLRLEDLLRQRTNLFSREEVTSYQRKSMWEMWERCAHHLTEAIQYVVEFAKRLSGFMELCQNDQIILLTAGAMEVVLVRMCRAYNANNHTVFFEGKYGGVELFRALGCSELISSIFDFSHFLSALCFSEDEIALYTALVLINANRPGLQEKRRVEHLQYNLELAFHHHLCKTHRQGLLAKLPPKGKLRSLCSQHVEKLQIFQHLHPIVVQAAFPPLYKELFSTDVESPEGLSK
#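 Compounds are pin-transferred onto Drosophila Schneider cells expressing a copper-inducible Gal4–ROR gamma transactivation domain fusion. After 1 hr, copper sulfate is added to 700 uM final; luciferase is read 20 hr later.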
# Gal4-VP16 FLuc: Gal4-VP16 reporter inhibition counter-screen; Potency, µM (top dose mostly 53.6 µM), for the others: at the top dose activity, negative = inhibition, actives largely listed as inhibitors; Drosophila S2 Gal4-VP16 UAS-luciferase, luminescence, 20 h; 3.5% of 310,000 active; AID 2546;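 also: Gal4-VP16 expression switched on by copper sulfate through the metallothionein promoter; % is scaled to controls: 0 for no effect and ±100 for the full control effect; nearly all actives have a fitted effect of over 50% in size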
# KB-3-1 cytotox: kills parental KB-3-1 adenocarcinoma cells | KB-3-1 viability, CellTiter-Glo ATP luminescence, 72 h | Potency, µM (doses to about 46.1 µM), hits mostly cytotoxic | 1.4% of 400,000 active | AID 1347075; also: % is scaled to controls: 0 for no effect and ±100 for the full control effect; nearly all actives have a fitted effect of over 60% in size
#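 Screening of KB-3-1 cells (DMEM, 10% FBS, phenol-red free) ran from lowest to highest compound concentration; after 72 h at 37 °C viability was read luminescently and curves fitted.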
# MCF10A rerep: induces DNA re-replication in MCF 10a normal breast cells | MCF 10A DNA re-replication, Hoechst nuclear intensity, 48 h | Potency, µM (top dose mostly 46.1 µM), without a hit: at the highest dose activity, positive = re-replication, usual class: activators | 2.9% of 350,000 active | AID 624296; also: % of control where 0% means no effect; nearly all actives have a fitted effect of over 50% in size
# SW480 rereplic: DNA re-replication induction in SW480 cells; SW480 DNA re-replication, Hoechst DNA content imaging, 48 h; Potency, µM (top dose mostly 46.1 µM), for the others: top-dose re-replication activation, actives largely listed as activators; 1.8% of 340,000 active; AID 624297; also: % of control where 0% means no effect; nearly all actives have a fitted effect of over 55% in size
#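 Image-based read-out: total Hoechst fluorescence of nuclei (405 nm excitation, 500-530 nm emission), with hits raising the fraction of high-intensity nuclei. SW480 colon cells incubated 48 hr with compounds at 37 C.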
# An asterisk follows results filed as active; i = inactive; ? = inconclusive; nt = no result given; ! = repeats disagree; [ ] = dose if it differs, or a comment. Calls follow the shape of the dose curve; as a rule, active = well fitted curve in the direction sought with a large enough effect; inconclusive = small, poorly fitted or top-dose-only effect, or another doubt; inactive = no such curve, though single readings can be large; an effect the other way counts as inactive or inconclusive. Potency is read from the fitted curve at half-maximal effect.
SMILES,KB-V1 MDR tox,RORg inh,Gal4-VP16 FLuc,KB-3-1 cytotox,MCF10A rerep,SW480 rereplic
Cc1ccc(C(=O)N/N=C/c2cccc(OC(=O)/C=C/c3ccco3)c2)cn1,i,-26%,20%,i,-1%,-1%
Cc1nc(NCCc2ccc(S(N)(=O)=O)cc2)c2c(C)c(C)sc2n1,i,10µM*,10µM*,?,9%,3%
COc1ccc(C(=O)NCC(=O)N2CCN(c3ccccc3)CC2)cc1,?,?,-3%,i,0%,-3%
COC(=O)CSCc1nc(-c2ccc(C(=O)OC)cc2)oc1C,i,nt,nt,i,nt,nt
Cn1nc(C(=O)NNC(=O)Cc2ccc(S(=O)(=O)N3CCOCC3)s2)c2ccccc2c1=O,i,nt,nt,i,7%,-7%
Cc1nc(-c2ccccn2)sc1C(=O)Nc1ccc(F)cc1F,10µM*,14%,22%,i,-2%,-10%
CC12CCC(C(=O)Nc3ccc(Cl)cc3)([C@H](Br)C1=O)C2(C)C (some centres undefined),i,-9%,1%,i,-5%,-44%
O=c1c(-c2ccccc2)nc2cnc(Oc3ccccc3)nc2n1Cc1cccs1,nt,4%,3%,nt,nt,nt
CSc1ccc(-c2cc(=O)c3ccccc3o2)cc1,i,?,2%[0.365 µM],i,0%,-4%
Cc1ccc(C)c(Cn2cnc3ccccc3c2=O)c1,i,nt,nt,i,nt,nt
COc1ccc(-n2nc3c(c2NC(=O)COc2ccccc2OC)CS(=O)(=O)C3)cc1,i,nt,nt,i,nt,nt
COc1ccc(C(=O)c2sc3nc(C)cc(-c4cccs4)c3c2N)cc1OC,?,?,?,i,5.2µM*,?
Brc1ccc(-c2cn3c(n2)CCc2ccc4cccnc4c2-3)cc1,16µM*,6%,?,i,23µM*,?
O=C(OCC(=O)N1CCCCC1)c1cc(=O)[nH]c2ccccc12,i,nt,nt,i,-9%,-2%
Cc1ccc(N=C2NC(=O)/C(=C/c3cccn3C)S2)cc1C,?,-44%,-26%,?,15µM*,?
CC1CC(C)C(=O)C(C(CC2CC(=O)NC(=O)C2)OC(=O)CC(=O)c2ccccc2)C1 (centres undefined),?,nt,nt,2.6µM*,?,11%
Fc1ccc(Nc2ncnc3ccc(-c4ccoc4)cc23)cc1,nt,?,-11%,nt,nt,nt
N/C(=N\OCc1ccc([N+](=O)[O-])cc1)c1ccccn1,i,1.6µM*,2.5µM*,i,-4%,1%
Cc1ccc2nc(-c3cccc(Br)c3)c(Cc3ccccc3C(F)(F)F)n2c1,i,nt,nt,i,nt,nt
O=C1NCN(c2ccccc2)C12CCN(CCCC(c1ccc(F)cc1)c1ccc(F)cc1)CC2,?,13µM*!,18µM*!,?,27µM*!,?
COCCN(Cc1ccc(OC)cc1)c1c(C)nc2ccc(C(=O)Nc3ccc(NC(C)=O)cc3)cn12,i,nt,nt,i,nt,nt
CN(C)CCNc1ncnc2c1ncn2[C@H]1CN(Cc2ccc(-c3ccccc3)cc2)C[C@@H](CO)O1,i,nt,nt,?,nt,nt
Cc1oc2c(c1C(=O)c1ccc(Cl)cc1)C(=O)C(=O)c1ccccc1-2,16µM*,5.6µM*,6.3µM*,?,7.3µM*,-4%
Cc1cc2ccccc2n1CCNC(=O)C1CCCCC1,?,28%,-15%,i,7%,3%
CC(=O)c1sc2nc(-c3cccs3)ccc2c1N,?,24%,11%,?,?,?
SMILES,KB-V1 MDR tox,RORg inh,Gal4-VP16 FLuc,KB-3-1 cytotox,MCF10A rerep,SW480 rereplic
COc1ccc(NC(=O)CN(C)CC(=O)NC2CCCCC2C)cc1 (centres undefined),18µM*,nt,nt,i,6%,1%
Cc1ccc(C(C)NC(=S)NCc2ccc(F)cc2)cc1C (centres undefined),i,3.5µM*,5µM*,i,?,?
N/C(=N\OC(=O)c1cc(Cl)ccc1Cl)c1ccccn1,i,-87%,14µM*,i,1%,11%
O=C(NC(=S)N1CCN(c2ccc(F)cc2)CC1)c1ccccc1,?,nt,nt,i,nt,nt
O=C(NCC(c1cccnc1)N1CCc2ccccc21)c1ccc(F)cc1 (centres undefined),?,nt,nt,i,nt,nt
O=C(NC(=S)N1CCN(Cc2ccccc2)CC1)c1cccnc1,i,0.89µM*,2.5µM*,i,-1%,1%
CCOc1ccc(Cl)cc1C1=CC(=O)C[C@H](c2ccc(OC)cc2)C1,4.6µM*,nt,nt,?,?,3.7µM*
CCCCCCc1ccc(C(=O)CCN(C)C)cc1,nt,nt,-4%,nt,nt,nt
CCCCC(=O)NC(c1ccc(Cl)cc1)c1ccc2cccnc2c1O (centres undefined),?,nt,nt,i,12µM*,1µM*
Cc1nc2nc(-c3ccccc3)cn2nc1C,21µM*,10µM*,?,i,11%,?
Cn1cc(C2CC(c3ccccc3)=NN2C(=O)c2ccccc2)c2ccccc21 (centres undefined),21µM*,27%,-8%,?,5.8µM*,?
CC(=O)O[C@@]1(C(C)=O)CCC2C3CC(C)C4=CC(=O)CC[C@@]4(C)C3CC[C@]21C (some centres undefined),nt,-27%,-2%,nt,14%,0%
O=C(Nc1cccn(Cc2ccccc2)c1=O)NC1CCCCC1,4.1µM*,?,-2%,i,9%,5%
COc1ccc2c(CNCCc3cccs3)c(C(=O)O)n(Cc3ccccc3C)c2c1,i,nt,nt,i,nt,nt
NC(=S)N=Nc1c(O)n(Cc2ccc(F)cc2)c2ccccc12,i,1.3µM*,1.3µM*,i,?,2%
CCOC(=O)C(C)/C(C)=N/NC(=O)c1cc2ccccc2cc1O (centres undefined),i,11µM*,13µM*,i,?,?
O=C(N1CCOCC1)N1c2ccccc2Sc2ccccc21,?,21%,1%,i,-2%,8%

# Assay outcomes from PubChem.
